# Screening results from PubChem.
# An excerpt weighted towards active compounds, which were near 7.5% of everything screened.
# NPC1 prom act = activators of NPC1 promoter; Huh7 NPC1 promoter luciferase reporter, 24 h; 320,000 compounds, 2.4% hits; Potency, µM (titrated, usually from 9.22 µM), hits mostly activators; note: nearly all actives have a fitted effect of over 60% in size
#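 Huh7 cells stably carrying NPC1 promoter–luciferase, plated in Opti-MEM with 10% FBS for 2 h, were exposed to compound in DMSO for 24 h at 37 °C; luciferase reagent was added for 10 min and luminescence read.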
# ELG1 genotoxic = inducers of genotoxicity in HEK293T ELG1-luciferase cells; 330,000 compounds, 1.3% hits; HEK293T ELG1-luciferase reporter, luminescence, 16 h; Potency, µM (series often up to 46 µM), actives largely listed as activators; note: nearly all actives have a fitted effect of over 60% in size
#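 Quantitative HTS format in 1536-well plates. HEK293T ELG1-luciferase reporter cells receive test compound and are incubated 16 hr at 37 °C, 5% CO2; ONE-Glo added, 30 min room temperature, then luminescence read.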
# SMN2 splice up = enhancers of SMN2 splice variant expression; HEK293 SMN2-luciferase splicing reporter, luminescence, 30-36 h; Potency, µM (series often up to 46.1 µM), actives largely listed as activators; 210,000 compounds, 2.8% hits; AID 1458; note: nearly all actives have a fitted effect of over 55% in size
#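 qHTS luciferase splicing reporter: luminescence rises when SMN2 exon 7 is included in transfected HEK293 cells. Compound exposure lasted 30-36 h at 37C, with 4.5 mM final sodium butyrate as control, followed by a ONE-Glo read.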
# KinaseGlo FLuc = counter-screen: inhibitors of Kinase-Glo firefly luciferase; Potency, µM (titrated, usually from 38.3 µM), actives largely listed as inhibitors; AID 1379; 200,000 compounds, 0.28% hits; Kinase-Glo luciferase, ATP luminescence, 8 min; note: nearly all actives have a fitted effect of over 60% in size
#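 Inhibition of Kinase-Glo luciferase light generation was assessed at 10 uM ATP in pH 7.2 imidazole buffer, with luminescence measured after eight minutes at ambient temperature.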
# Rab9 prom act = Rab9 promoter activation; Huh7 Rab9 promoter-luciferase reporter, luminescence, 24 h; Potency, µM (top dose mostly 9.22 µM), usual class: activators; 320,000 compounds, 2.8% hits; note: nearly all actives have a fitted effect of over 60% in size
#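 Using Huh7 cells stably transfected with Rab9 promoter–luciferase, compounds were incubated 24 h at 37 °C, 5% CO2; luciferase luminescence was read 10 min after reagent addition.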
# FLuc counter = firefly luciferase modulation, counter-screen for miR-21 project; 360,000 compounds, 6.9% hits; purified FLuc, Km substrates, luminescence inhibition; Potency, µM (top dose mostly 57.5 µM), hits mostly inhibitors; P08659; AID 588342; note: nearly all actives have a fitted effect of over 55% in size
# Target sequence (P08659 whole entry, looked up): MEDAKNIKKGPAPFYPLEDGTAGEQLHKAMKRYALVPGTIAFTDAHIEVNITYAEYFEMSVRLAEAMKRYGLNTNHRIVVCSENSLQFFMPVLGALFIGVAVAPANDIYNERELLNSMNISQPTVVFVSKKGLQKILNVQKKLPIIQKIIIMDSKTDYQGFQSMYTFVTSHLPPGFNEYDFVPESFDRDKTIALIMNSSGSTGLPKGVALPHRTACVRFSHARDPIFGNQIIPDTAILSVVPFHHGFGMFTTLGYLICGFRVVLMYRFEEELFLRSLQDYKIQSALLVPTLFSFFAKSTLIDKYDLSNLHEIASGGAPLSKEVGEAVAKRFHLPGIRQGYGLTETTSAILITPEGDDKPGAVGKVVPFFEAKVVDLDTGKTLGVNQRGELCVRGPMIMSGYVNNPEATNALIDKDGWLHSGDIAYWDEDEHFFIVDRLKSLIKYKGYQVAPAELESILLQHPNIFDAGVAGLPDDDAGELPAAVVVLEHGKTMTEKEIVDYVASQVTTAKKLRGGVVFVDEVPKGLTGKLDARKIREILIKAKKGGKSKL
#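 Purified P. pyralis luciferase, 10 nM final, with Km-level 10 uM D-luciferin and 10 uM ATP in 50 mM Tris acetate pH 7.5, 10 mM Mg acetate, 0.01% Tween-20, 0.05% BSA; 6-point qHTS titration about 60 µM downward; luminescence read.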
# Numbers stand for hits; 0 = inactive; ? = inconclusive; - = not tested or not shown; [ ] = dose if it differs, or a comment. Calls come from the whole dose curve; as a rule, active = well fitted curve in the direction sought with a large enough effect; inconclusive = small, poorly fitted or top-dose-only effect, or another doubt; inactive = no such curve, though single readings can be large; an effect the other way counts as inactive or inconclusive.
SMILES,NPC1 prom act,ELG1 genotoxic,SMN2 splice up,KinaseGlo FLuc,Rab9 prom act,FLuc counter
CCCc1nnc(NC(=O)Nc2ccccc2Cl)s1,-,-,16µM,-,-,?
COc1ccc(C(=O)N/N=C/c2ccc3cccc(OCc4ccccc4)c3n2)cc1,0,0,0,0,0,1.51µM
O=S(=O)(Nc1ccc2oc(-c3ccccc3)nc2c1)c1ccccc1,0,0,0,0,0,?
Cc1oc2ccc(OC(=O)c3cccs3)cc2c1C(=O)OC(C)C,0,0,0,0,0,0
C/C(=C\C(=O)c1ccccc1)Nc1ccc(Br)c(Cl)c1,0,0,0,0,?,21.3µM
Cc1ccn2cc(-c3ccc4c(c3)NC(=O)CO4)nc2c1,1.3µM,?,5.6µM,0,0.56µM,2.4µM
COc1ccc(OC)c(C(=O)c2c(C)oc3cc([N+](=O)[O-])c(O)c([N+](=O)[O-])c23)c1,0,0,-,-,0,21µM
O=C(NN1C(=O)/C(=C/C=C/c2ccco2)SC1=S)c1ccccc1O,0,0,-,-,0,19µM
COc1ccc2cc(C(=O)N3CCc4ccccc43)[nH]c2c1,?,?,-,-,4µM,0.95µM
COc1ccc(NC2=NCCCCC2)cc1,0,0,-,-,0,0
Cc1cc(C#N)c(C)n1-c1cc(S(=O)(=O)N2CCOCC2)ccc1N1CCCC1,-,-,0,0,-,?
S=C(Nc1ccc(Oc2ccccc2)cc1)NC1CCCC1,0,0,?,0,0,?
CC(C)Oc1cccc(-c2cc(C(=O)N3CCN(S(C)(=O)=O)CC3)c3ccccc3n2)c1,0,0,?,0,0,3µM
CC1=C(C(=O)Nc2cccc(C)c2C)C2(CCCCC2)OC1=O,-,-,0,-,-,0
COc1ccc(OC)c(/C=N/N=C(\N)c2nonc2N)c1,0,0,-,-,0,?
COc1cc(/C=C2\SC(N)=NC2=O)ccc1O,0,0,-,-,0,?
Cc1ccc(S(=O)(=O)N2CCOCC2)cc1C(=O)OCc1nnc(-c2ccccc2)o1,0,0,-,-,0,0
CCc1ccc(NC(=O)C(=O)NNC(=O)c2cccc(OC)c2)cc1,0,0,-,-,0,?
COc1ccccc1NC(=O)COC(=O)C1CCCC1,-,0,-,-,-,-
CC(C)CC(=O)Nc1cccc(-c2nc3ccccc3[nH]2)c1,0,0,?,-,0,17µM
CSc1nc2ccccc2n1CC(=O)Nc1ccccc1,0,0,0,0,0,0
Cn1c(C(=O)NCc2ccccc2)cc2oc3ccccc3c21,0,0,32µM,0,?,13µM
Cc1ccc(C(=O)CC2(O)C(=O)N(Cc3ccccc3)c3ccccc32)o1 (configuration not stated),0,0,11.2µM,0,0,0
O=c1[nH]c(CSc2ccccn2)nc2c1oc1ccccc12,3.5µM,?,1µM,0,0.79µM,2.7µM
CN(C)/C=C1/C(=O)N(c2ccc([N+](=O)[O-])cc2)N=C1c1ccccc1,?,?,10µM,0,?,7.6µM
SMILES,NPC1 prom act,ELG1 genotoxic,SMN2 splice up,KinaseGlo FLuc,Rab9 prom act,FLuc counter
Cc1cc(C)c(NC(=O)CSc2nc3c([nH]c4ccccc43)c(=O)n2C)c(C)c1,-,-,-,-,-,0
C/C(=N\[N+](C)(C)C)c1ccc(C)c(C)c1,-,-,0[9.22 µM],0[7.66 µM],-,-
C/C(=N\NC(=O)COc1ccc(C(C)(C)C)cc1)c1cc2ccccc2o1,2.8µM,0,18µM,0,3.5µM,0.3µM
CCN(CC)c1ccc(NC(=O)COC(=O)c2cccs2)cc1,0,0,0,0,0,12µM
O=S(=O)(c1cccc(-c2nnc(SCc3nc4ccccc4s3)o2)c1)N1CCOCC1,?,0,0,0,?,19µM
CCc1nnc(NC(=O)C2COc3ccccc3O2)s1 (configuration not stated),3.2µM,?,11µM,0,2.8µM,12µM
Cc1cc(C(=O)CSc2ccc(Cl)cc2)cc(C)c1OC(=S)N(C)C,2.8µM,?,0,0,?,9.5µM
COc1ccc2c(c1OC)C(=O)N(c1cccc(/C=C/C(=O)O)c1)C2,0,?,-,-,0,3.01µM
Cc1cc(NS(=O)(=O)c2ccc(NC(=O)COc3ccc(Br)cc3C)cc2)no1,-,-,0,-,-,21µM
CS(=O)(=O)c1ccc(-c2cn3cc(C(=O)O)ccc3n2)cc1,0,0,0,0,0,2.69µM
O=C(CSc1ncc(S(=O)(=O)c2ccc(Br)cc2)c(=O)[nH]1)NCc1ccc(Cl)cc1,-,-,0,-,-,8.5µM
COC(=O)C1C(=O)c2c([nH]c(C(=O)OC3CCCC3C)c2C)CC1C (configuration not stated),1.6µM,4.6µM,11µM,0,1.4µM,2.4µM
CCN(CC)c1ccc(N=Cc2ccc(N(CC)CC)cc2O)cc1,0,0,0,0,0,0
CC1CCC(NC(=O)Cn2ncc3ccccc32)CC1 (configuration not stated),?,10µM,?,0,?,?
CCCNc1nc(C)nc2c1cnn2CCc1ccccc1,0,?,0,0,0,0
CC(=O)c1sc(NC(=O)c2oc3ccc(F)cc3c2C)nc1C,2.2µM,0,-,-,2.8µM,1.9µM
CCOCCCNC(=S)N1CCN(Cc2ccc3c(c2)OCO3)CC1,0,0,-,0,0,0
Cn1c(=O)c(C(=O)NCC2CCCO2)c(O)c2ccccc21 (configuration not stated),0,?,0,0,?,?
COC(=O)c1cccc(NC(=O)Nc2ccc(Cl)cc2Cl)c1,?,0,-,-,?,?
N#Cc1ccc2c(c1)C[C@]1(c3ccsc3)Oc3c(c(=O)oc4ccc(F)cc34)C2O1,0[1.84 µM],-,-,-,0[1.84 µM],?
COc1ccc(N2CCN(S(=O)(=O)c3cc(C)ccc3OC)CC2)cc1,0,0,0,0,0,0
Cc1[nH]c2ccccc2c1C(=O)C(=O)Nc1ccc2c(c1)OCCO2,?,0,-,-,?,15µM
O=C(NC(=S)Nc1cccc(O)c1)C1CCCCC1,-,0,-,-,-,-
COc1ccc2cc(-c3cc(C(=O)OCC(=O)NC4CCS(=O)(=O)C4)c4ccccc4n3)ccc2c1 (configuration not stated),0.631µM,?,1.12µM,0,0.501µM,0.477µM
O=C(OC1CCOC1=O)c1cc(-c2ccc(Br)cc2)nc2ccccc12 (configuration not stated),0,0,0,0,0,19µM
O=C(COc1ccc([N+](=O)[O-])cc1Cl)NCCN1C(=O)CSC1=O,-,0,-,-,-,-
Oc1cccc(-c2nc3ccccc3s2)c1,0,1.5µM,?,0,?,1.7µM
Cc1ccccc1-c1nc(-c2ccccn2)no1,?,?,1.1µM,6.3µM,0.45µM,0.48µM
Cc1ccc(N2CCN(c3nc4c(S(=O)(=O)c5ccc(C)c(C)c5)nnn4c4ccccc34)CC2)c(C)c1,-,-,-,-,-,0
